From PubChem BioAssay AID488841 (Sanford-Burnham Center for Chemical Genomics, 2010)
In all, about 1,400 compounds went through this assay and about 380 (27%) were called active. Some of the results follow. A number with no mark means an inactive call.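 The calls were made as follows: active = mean inhibition above 50% across duplicate retests at 10 µM; inactive = the rest.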

assay: yeast NALP1 reporter signal suppression – S. cerevisiae, luminescence, single concentration, NALP1 inhibitor project, confirmation (AID 488841);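 also: plate controls were DMSO in galactose medium for no effect and cells in plain SD medium for full effect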; details: S. cerevisiae NALP1/ASC/Caspase-1 reporter, beta-gal luminescence; at 10 µM; hits give high values

SMILES	inhibition
CC(C)(C)c1cc2cccnc2n1Cc1cccc(Cl)c1	35.9%
O=C(Oc1ccc(/C=N/NC(=O)c2ccccc2O)cc1)c1ccccc1	30.9%
COC(=O)Nc1sc2nc(C)cc(C)c2c1-n1cccc1	54% (active)
N#CC(C#N)=c1ccc2c(c1)N1C3=C(CCCC3)CC3CCCCC31N=2 (configuration not stated)	7.95%
CCOC(=O)c1c(C)[nH]c(N=Nc2cccc(C)c2)c1C	46.4%
C/C(=N/Nc1ccc([N+](=O)[O-])cc1)c1ccc(C)cc1C	49%
O=C1c2cccc(O)c2C(=O)c2c(O)cccc21	62.8% (active)
CC1CCc2nc3sc4c(c3c(N)c2C1)CCCC4 (configuration not stated)	56.2% (active)
Cc1ccc(C(=O)CCC(=O)O)cc1	37%
Cc1ccc(C(=O)Oc2ccc3c(c2)ncn3C)cc1	47.5%
COc1ccc(C(=O)/C=C/Nc2ccc([N+](=O)[O-])cc2C)c(OC)c1	4.95%
COc1ccccc1N1CCN(CCCCOc2cccc3ccccc23)CC1	62.8% (active)
CC(=O)NS(=O)(=O)c1ccc(NC(=O)CSc2ccccc2)cc1	8.45%
COC(=O)c1ccc(C(=O)OC)c(NC(=O)COC(=O)C2CCCCC2)c1	7%
CCN1/C(=C/c2ccc3ccc(C)cc3[n+]2CC)Sc2ccccc21	21.4%
C1=CC2CC1CC2CN1CCN(Cc2ccccc2)CC1 (configuration not stated)	46.4%
Oc1ccccc1C1N=C(c2ccccc2)NC(c2ccccc2)=N1	16.1%
Cc1nc(/N=C(\N)NC(=O)N2c3ccccc3Sc3ccccc32)nc2ccccc12	44.3%
O=C(/C=C/c1ccccc1Cl)c1ccc[nH]1	73% (active)
CC1CCN(CCOc2cccc(Br)c2)CC1	36%
O=c1oc2ccccc2nc1/C=C(O)/C=C/c1ccc(F)cc1	33.8%
O=C(CCc1nc2ccccc2s1)Nc1ccccc1	77.9% (active)
Cc1cccnc1NC(=O)c1ccccc1NC(=O)C(C)(C)C	36.7%
Cc1ccc(Oc2ccccc2/C=N/O)cc1	42.1%
Nc1[nH]c(=O)ncc1F	43.8%
CCOC(=O)c1c(C)[nH]c(C)c1C(=O)COC(=O)c1cc2ccccc2cc1O	37.1%

SMILES	inhibition
CCNc1ccc(Br)cc(C(=O)/C=C/c2c(Cl)cccc2Cl)c1=O	39.5%
O=C(OCCN1CCCCC1)c1cc2ccccc2o1	22.6%
CC(C)C(NC(=O)CN1C(=O)c2ccccc2S1(=O)=O)C(C)C	21.5%
O=c1ncn(-c2cccc(F)c2)c2ncccc12	37.1%
C=C(C(=O)c1ccccc1)C(C)C(=C)C(=O)c1ccccc1	59.5% (active)
CC1=CCC2C(=O)N(Cc3ccccc3)C(=O)C2C1 (configuration not stated)	24.9%
O=C(O)c1cccnc1C(=O)N1CCc2c([nH]c3ccccc23)C1C(F)(F)F (configuration not stated)	0.7%
Cc1sc(NC(=O)c2cc3ccccc3oc2=O)c(C(=O)OC(C)C)c1-c1ccccc1	28.5%
Cc1cc(N2CCOCC2)ccc1/C=C\[N+](=O)[O-]	41.6%
CCCNC(=O)c1cc2c3ccccc3n(C)c2s1	69.2% (active)
O=C(Nc1ccc(Nc2ccccc2)cc1)C(Cl)Cl	78.8% (active)
CCOC(=O)c1cccnc1SCC(=O)NCc1ccccc1	41.5%
Cc1n[nH]c(C)c1S(=O)(=O)N1CCN(C2CCCCC2)CC1	16.5%
Cc1ccc(OCCCCN2CCCCC2)c(Br)c1	41.6%
c1ccc2cc(CSCc3nc4ccccc4[nH]3)ccc2c1	42.5%
CC(C)OC(=O)COc1ccc(-c2ccccc2)cc1	25.2%
O=C(C[n+]1ccc(C(=O)N/N=C/c2ccc(OCc3ccccc3)cc2)cc1)c1ccccc1	58.6% (active)
CCc1ccc(OCCCC(=O)Nc2cccc(C(=O)O)c2)cc1	27.1%
O=C1C2C(C(=O)N1/N=C/c1cc(Br)cc([N+](=O)[O-])c1O)C1C=CC2C12CC2 (configuration not stated)	59.4% (active)
CCCSc1ccc2nc(-c3ccccc3)cn2c1	75.4% (active)
COCC(=O)OCC(=O)Nc1cc(C(C)(C)C)nn1-c1ccccc1	25.4%
CC(/C=N/NC(=O)CSc1ccccn1)=C\c1ccc(C(C)C)cc1	26.2%
CC(C)Oc1ccc(Cc2cnc(N)nc2N)cc1	9.95%
CCCc1[nH]n(-c2nc3ccccc3s2)c(=O)c1C=NCC(C)C	54.1% (active)
N/C(Cc1ccc([N+](=O)[O-])cc1)=N\OC(=O)c1ccccc1Br	55.1% (active)
CCCCCOc1ccc(Br)cc1CSC(=N)N	57.2% (active)

SMILES	inhibition
CCCCCCOc1ccc(-c2ccc(C#N)cn2)cc1	34.9%
COc1ccc(C(=O)NC(=S)Nc2ccccc2N2CCCCC2)cc1[N+](=O)[O-]	51.9% (active)
CC(C)NCCCCOc1cccc(Br)c1	43.9%
Cc1ccc(NC(=S)Nc2ccc(Cl)c(Cl)c2)c(OC(F)F)c1	33.8%
CN1C(=O)CSc2ccc(NC(=O)N3CCN(c4ccccn4)CC3)cc21	24%
N/C(Cc1ccc(Cl)cc1Cl)=N\OC(=O)c1cccs1	51.2% (active)
COc1cc(/C=C/C(=O)c2ccc(Cl)s2)cc(OC)c1O	50.9% (active)
OC(CSc1c(Cl)cccc1Cl)CN1CCN(c2ccccc2F)CC1 (configuration not stated)	40.9%
CN(C)CCN(C(=O)/C=C/c1cccs1)c1nc2ccc(F)cc2s1	72.1% (active)
CCOC(=O)Nc1ccc2c(C)cc(=O)oc2c1	41.3%
COc1ccc(N(C)C2=NS(=O)(=O)c3ccccc32)cc1	27.9%
CCCCNC(=O)COC(=O)c1ccc(Cl)c(S(N)(=O)=O)c1	25.9%
O=C(O)c1ccccc1SC1CC(=O)N(c2ccccc2)C1=O (configuration not stated)	37.8%
O=C(CN1CCc2ccccc2C1)NCc1ccco1	18.9%
O=C(NCCCc1ccccc1)c1ccccc1O	53% (active)
Cn1cnc([N+](=O)[O-])c1S(=O)(=O)c1ccc(Cl)cc1	46.9%
O=C1O/C(=C/c2ccccc2)c2ccccc21	73.8% (active)
O=c1cc(-c2ccccc2)[nH]c2nc3ccccc3n12	39.5%
CCCN1CCN(CCCNC(=O)CCNC(=O)Cn2ccc3ccccc3c2=O)CC1	35.5%
O=[N+]([O-])c1ccc(OCC(O)CN2CCN(c3ccccc3F)CC2)cc1 (configuration not stated)	55.2% (active)
CNC(=O)c1ccsc1NC(=O)c1sc2ccccc2c1Cl	33.5%
CCCCNC(=O)Nc1nnc(-c2ccc(Cl)cc2)o1	44.9%
CCOc1ccc(NC(=O)c2cc3c(C)nc4ccccc4c3o2)cc1	17.3%
O=C(CNC(c1ccccc1)c1ccccc1)Nc1c(F)cccc1F	26.1%
S=C1SCN(Cc2cccnc2)CN1Cc1cccnc1	76% (active)
Cc1ccsc1/C=N/NC(=O)c1ccco1	38.9%

SMILES	inhibition
CC1=CC2=NC(=O)/C(=C\c3cccn3CCOc3cccc(C)c3)C(=N)N2O1	76.5% (active)
O=C1CC(c2cccc(Cl)c2)CC(O)=C1C=Nc1cccc(Cl)c1 (configuration not stated)	36.5%
CCOC(=O)c1cc(-c2ccc(OC)cc2)nc2c1c(C)nn2CCC#N	49.9%
FC(F)Oc1ccc(/C=N/c2c(-c3ccc(OC(F)F)cc3)nc3n2CCS3)cc1	31.2%
CC(NC(=O)Nn1cnnc1)(C(F)(F)F)C(F)(F)F	9.3%
CC1CCC2C(=O)N(c3ccc(C(=O)Oc4cccc5cccnc45)cc3)C(=O)C2C1 (configuration not stated)	31.1%
COc1ccc(/C=N\NC(=O)c2cc(OCC(F)(F)F)ccc2OCC(F)(F)F)cc1	25.5%
Cc1ccc(NC(=O)CSC2=Nc3ccccc3C3CC=NN23)c(C)c1 (configuration not stated)	41.9%
Cc1ccc2oc(-c3ccc(NC(=O)c4cccnc4)cc3)nc2c1	44.6%
Cc1nc2ccc(NC(=O)c3cc([N+](=O)[O-])cc([N+](=O)[O-])c3Cl)cc2s1	40.5%
O=C(N/N=C/c1ccncc1)c1cc2ccccc2o1	47.5%
Cc1ccc(NCC(=O)Nc2c(C)n(C)n(-c3ccccc3)c2=O)cc1S(=O)(=O)N(C)C	15.9%
CCCCCCOc1ccc(/C(C)=N/NC2=NCCN2)cc1	51.5% (active)
Oc1c(I)cc(Cl)c2cccnc12	56.2% (active)
Fc1ccc(Nc2nc(Oc3ccccc3F)nc(N3CCCC3)n2)cc1	29.2%
COC(=O)CCn1nnc(-c2ccc(C(C)C)cc2)n1	38.5%
Cc1ccc(OCCCCN(C)Cc2ccccc2)c(Br)c1	61.5% (active)
COc1ccc(-c2nc(CCNC(=O)c3cccs3)cs2)cc1	41.9%
CCOC(=O)Nc1cccc(Nc2ccccc2)c1	52.2% (active)
CN1CCN(S(=O)(=O)c2ccc(NC(=S)NC(=O)C(C)(C)C)cc2)CC1	26.6%
CC(=O)OCC(=O)[C@H]1CC[C@H]2[C@@H]3CC=C4C[C@@H](O)CC[C@]4(C)[C@H]3CC[C@]12C	4.15%
CCCCC(CC(O)COCCC)c1n[nH]c(=S)n1-c1ccccc1 (configuration not stated)	44.8%
O=C(CSCc1cccc(Cl)c1)Nc1ccccc1-c1ccccc1	35%
OCCCN=c1cc(-c2ccccc2)oc2ccc(Cl)cc12	43.6%
